Measured values published in PubChem BioAssay (NCATS).
Records with an inconclusive call do not appear. The source made the active and inactive calls. The call rests on the fitted dose curve; in most records, active means well fitted curve in the direction sought with a large enough effect; inconclusive means small, poorly fitted or top-dose-only effect, or another doubt; inactive means no such curve, though single readings can be large; an effect the other way counts as inactive or inconclusive.

How the values were obtained:
[1] = NS1 protein of Zika virus - qHTS assay to identify small molecule inhibitors in human HEK 293 cells (AID 1347053); conditions: HEK293 ZIKV MR766 infection, NS1 TR-FRET, 24 h; series mostly up to 46.1 µM; further: nearly all actives have a fitted effect of over 55% in size
Summary of the method: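 HEK 293 cells, seeded 20 h at 37 C, were pretreated with compound 1 h, then infected with ZIKV MR766 (MOI = 0.5) for 24 h. NS1 was read by TR-FRET with two anti-NS1 antibodies, normalized to uninfected and infected wells.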

[2] = qHTS of pediatric cancer cell lines to identify multiple opportunities for drug repurposing: Primary screen for TC32 cells (AID 1347089); conditions: TC32 Ewing sarcoma viability, CellTiter-Glo luminescence, 48 h; series mostly up to 45.8 µM; further: nearly all actives have a fitted effect of over 60% in size
Summary of the method: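 Luminescent ATP read-out (CellTiter-Glo) of metabolically active TC32 cells after 48 h exposure. Concentration-response curves came from 11-point (MIPE, 0.78 nM–46 µM) or 8-point (NPC, 0.59 nM–46 µM) primary titrations; follow-up used 11 points.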

[3] = qHTS of pediatric cancer cell lines to identify multiple opportunities for drug repurposing: Primary screen for DAOY cells (AID 1347090); conditions: DAOY medulloblastoma viability, CellTiter-Glo luminescence, 48 h; series mostly up to 46 µM; further: nearly all actives have a fitted effect of over 55% in size
Summary of the method: (§1)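 Eight- or eleven-point concentration series, 48 h treatment at 37 degrees C in growth media; readout CellTiter-Glo luminescence. Potency and efficacy were taken from the concentration-response curves.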

[4] = qHTS of pediatric cancer cell lines to identify multiple opportunities for drug repurposing: Primary screen for SJ-GBM2 cells (AID 1347091); conditions: SJ-GBM2 viability, CellTiter-Glo luminescence, 48 h; series mostly up to 46 µM
Summary of the method: as §1

[5] = qHTS of pediatric cancer cell lines to identify multiple opportunities for drug repurposing: Primary screen for A673 cells (AID 1347092); conditions: A673 Ewing sarcoma viability, CellTiter-Glo ATP luminescence, 48 h; series mostly up to 46 µM; further: nearly all actives have a fitted effect of over 45% in size
Summary of the method: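 Cell viability of A673 measured by CellTiter-Glo ATP luminescence after 48 hours compound exposure. Dilution series spanned 0.78 nM to 46 µM (MIPE, 11-point) or 0.59 nM to 46 µM (NPC, 8-point); bortezomib 2.3 uM positive control.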

Measured: Potency

CC(CC(C#N)(c1ccccc1)C(C)C)N(C)C (stereo not given)
inactive: [1] | [2] | [3] | [4] | [5]

CCCC(=O)O[C@]1(C(=O)COC(=O)CC)CC[C@H]2[C@@H]3CCC4=CC(=O)CC[C@]4(C)[C@H]3[C@@H](O)C[C@@]21C
inactive: [1] | [2] | [3] | [4] | [5]

COc1ccccc1OCC1CNC(=O)O1 (stereo not given)
inactive: [1] | [2] | [3] | [4] | [5]

NC(=O)NC1N=C([O][Al])NC1=O (stereo not given)
inactive: [1] | [2] | [3] | [4] | [5]

O=C(O)Cn1cnnn1
inactive: [1] | [2] | [3] | [4] | [5]

COc1cc(OC)nc(O[C@H](C(=O)O)C(OC)(c2ccccc2)c2ccccc2)n1
inactive: [1] | [2] | [3] | [4] | [5]

N=C(N)c1ccc(OCCCOc2ccc(C(=N)N)cc2)cc1
inactive: [1] | [2] | [3] | [4] | [5]

CC(C)NC(=O)c1ccc(C=O)cc1
inactive: [1] | [2] | [3] | [4] | [5]

OCCc1ccccc1
inactive: [1] | [2] | [3] | [4] | [5]

CCCCC(CC)CNC(=O)CC(C)OC(=O)CCC(=O)O (stereo not given)
inactive: [1] | [2] | [3] | [4] | [5]

CCCCCCn1c(=O)c2c(ncn2C)n(C)c1=O
inactive: [1] | [2] | [3] | [4] | [5]

C[N+]1(CC2COC(c3ccccc3)(c3ccccc3)O2)CCCCC1 (stereo not given)
inactive: [1] | [2] | [3] | [4] | [5]

Cc1c(N)cccc1C(F)(F)F
inactive: [1] | [2] | [3] | [4] | [5]
